For five compounds, z-score and composite z-score results are on record in PubChem BioAssay.

Assay [1] in a line: optical density shifts of acrAB sulA E. coli – strain DRC41, OD650, 48 h, E. coli filamentation inducer project, primary screen (AID 1152).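 Note: E. coli MC1000 strain DRC41 lacking acrAB efflux pump and sulA.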 The settings on record: higher = more signal, called active from +8 up or from −8 down.
Assay [2] can be described thus: probe aLefty1 binding on compound microarray – biochemical, small-molecule microarray, 635/667 nm fluorescence, primary screen (AID 1153).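 Note: score merges spot fluorescence with signal-to-noise ratio from the scanned slide images.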 The settings on record: higher = more signal.
The nature of assay [3]: plasmodial surface anion channel blockers, osmotic lysis – cell-based, P. falciparum Indochina, OD700, 1 h, primary screen (AID 1154). The settings on record: P. falciparum Indochina infected RBC osmotic lysis, higher = more signal, called active from +8 up or from −8 down.
Assay [4] is described as follows: plasmodial surface anion channel blockers, osmotic lysis – cell-based, P. falciparum Indochina, OD700, 2 h, primary screen (AID 1155).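 Note: lysis reports solute entry through the parasite surface anion channel PSAC.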 The settings on record: P. falciparum Indochina infected erythrocytes, higher = more signal, called active from +8 up or from −8 down.
A short description of assay [5]: changes in parasitized red cell lysis, either direction – P. falciparum Indochina, OD700, 3 h, PSAC antagonist project, primary screen (AID 1156). The settings on record: P. falciparum-infected erythrocytes, osmotic lysis, higher = more signal, called active from +8 up or from −8 down.
The nature of assay [6]: plasmodial surface anion channel blockers, osmotic lysis – cell-based, P. falciparum Indochina, OD700, 18 h, primary screen (AID 1157). The settings on record: P. falciparum Indochina infected erythrocytes, osmotic lysis OD700, 18 h; higher = more signal, called active from +8 up or from −8 down.
A short description of assay [7]: S6 kinase pathway phospho-S6 level changes – cell-based, A549, cytoblot, luminescence, serum-stimulated, primary screen (AID 1158).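 Note: serum-stimulated A549 lung adenocarcinoma cells; signal is phosphorylated S6 detected by cytoblot immunostaining with HRP secondary.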 To be noted: 5 h, higher = more signal.
The target of assay [8] is NADPH oxidase 2 (Homo sapiens) (UniProt P04839). The assay can be described thus: compounds shifting NOX2 Amplex Red fluorescence – cell-based, HEK293-NOX2, PMA-stimulated, NOX inhibitor project, primary screen (AID 1159). Note: test concentration not given here. To be noted: 45 min, higher = more signal, called active from +8 up or from −8 down.
The target in assay [9] is NADPH oxidase 4 (Homo sapiens) (UniProt Q9NPH5). As to the kind of experiment: compounds shifting NOX4 Amplex Red fluorescence – cell-based, HEK293-NOX4, tetracycline-induced, NOX inhibitor project, primary screen (AID 1160). To be noted: HEK293-NOX4, Amplex Red H2O2 fluorescence, 45 min; higher = more signal, called active from +8 up or from −8 down.
Assay [10] deals with NADPH oxidase 5 (Homo sapiens) (UniProt Q96PH1). The assay can be described thus: compounds shifting NOX5 Amplex Red fluorescence – cell-based, HEK293-NOX5, NOX inhibitor project, primary screen (AID 1161). To be noted: HEK293-NOX5, ionomycin, 45 min, higher = more signal.
A short description of assay [11]: compound effects on lung adenocarcinoma cell viability – A549, calcein-AM fluorescence, 48 h, basal, profiling panel (AID 1162). Note: test concentration not given here. To be noted: higher = more signal.
Assay [12] in a line: compound effects on differentiated 3T3-L1 adipocyte viability – cell-based, 3T3-L1 adipocytes, calcein-AM fluorescence, 48 h, basal, profiling panel (AID 1163). Note: test concentration not given here. The settings on record: 3T3-L1 adipocytes viability, higher = more signal.
Assay [13] in a line: compound effects on hepatocellular carcinoma cell viability – HepG2, calcein-AM fluorescence, 48 h, basal, profiling panel (AID 1164). Note: test concentration not given here. To be noted: higher = more signal.
Assay [14] in a line: compound effects on multiple myeloma cell viability – MM1S, calcein-AM fluorescence, 48 h, basal, profiling panel (AID 1165).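 Note: viability of MM1S multiple myeloma cells under basal unstimulated conditions; test concentration not given here.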 The settings on record: higher = more signal.
The nature of assay [15]: calcein-AM signal in unstimulated myeloma cells – cell-based, calcein-AM fluorescence, 48 h, PK04 Diversity Set, profiling panel (AID 1166).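 Note: cells grown under basal conditions without added stimulus; test concentration not given here.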 The settings on record: RPMI8226 myeloma viability, higher = more signal.
Assay [16] in a line: JC-1 mitochondrial signal, unstimulated HepG2 cells – cell-based, JC-1 fluorescence, 24 h, 100 nL compound, profiling panel (AID 1167). Note: test concentration not given here. The settings on record: HepG2 mitochondrial potential, higher = more signal.
Assay [17] can be described thus: JC-1 mitochondrial signal, unstimulated adipocytes – cell-based, JC-1 fluorescence, 3T3-L1 adipocytes, 24 h, 100 nL compound, profiling panel (AID 1168). Note: test concentration not given here. The settings on record: JC-1 mitochondrial fluorescence, higher = more signal, called active from +8 up or from −8 down.
Assay [18] is described as follows: JC-1 mitochondrial signal, unstimulated myeloma cells – cell-based, JC-1 fluorescence, RPMI8226, 24 h, 100 nL compound, profiling panel (AID 1169). Note: test concentration not given here. To be noted: JC-1 mitochondrial potential fluorescence, higher = more signal.
A short description of assay [19]: JC-1 mitochondrial signal, unstimulated MM1S myeloma – cell-based, JC-1 fluorescence, 24 h, 100 nL compound, profiling panel (AID 1170). Note: test concentration not given here. To be noted: MM1S mitochondrial potential, higher = more signal.
A short description of assay [20]: resazurin metabolic signal in A549 cells – cell-based, resazurin fluorescence, 24 h, PK04 Diversity Set, profiling panel (AID 1171). Note: test concentration not given here. To be noted: A549 viability, higher = more signal, called active from +8 up or from −8 down.

Calls of active or inactive are those of the source.

Sequence of NADPH oxidase 4 (Homo sapiens) (Q9NPH5 whole entry, looked up): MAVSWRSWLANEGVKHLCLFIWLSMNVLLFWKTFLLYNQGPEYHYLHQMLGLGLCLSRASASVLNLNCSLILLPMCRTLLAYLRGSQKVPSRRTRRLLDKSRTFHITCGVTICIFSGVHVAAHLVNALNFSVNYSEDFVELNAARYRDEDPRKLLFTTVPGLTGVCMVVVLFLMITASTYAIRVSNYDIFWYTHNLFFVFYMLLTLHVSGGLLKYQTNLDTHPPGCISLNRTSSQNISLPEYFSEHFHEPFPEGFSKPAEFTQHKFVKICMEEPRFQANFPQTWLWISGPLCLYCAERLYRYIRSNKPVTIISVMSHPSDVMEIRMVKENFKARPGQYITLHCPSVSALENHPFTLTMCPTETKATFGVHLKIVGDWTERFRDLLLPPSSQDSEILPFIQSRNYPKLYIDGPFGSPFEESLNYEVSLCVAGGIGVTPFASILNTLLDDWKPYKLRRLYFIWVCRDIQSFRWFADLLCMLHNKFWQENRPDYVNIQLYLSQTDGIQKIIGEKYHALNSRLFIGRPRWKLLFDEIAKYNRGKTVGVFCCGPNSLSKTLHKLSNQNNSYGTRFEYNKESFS
Sequence of NADPH oxidase 2 (Homo sapiens) (P04839 whole entry, looked up): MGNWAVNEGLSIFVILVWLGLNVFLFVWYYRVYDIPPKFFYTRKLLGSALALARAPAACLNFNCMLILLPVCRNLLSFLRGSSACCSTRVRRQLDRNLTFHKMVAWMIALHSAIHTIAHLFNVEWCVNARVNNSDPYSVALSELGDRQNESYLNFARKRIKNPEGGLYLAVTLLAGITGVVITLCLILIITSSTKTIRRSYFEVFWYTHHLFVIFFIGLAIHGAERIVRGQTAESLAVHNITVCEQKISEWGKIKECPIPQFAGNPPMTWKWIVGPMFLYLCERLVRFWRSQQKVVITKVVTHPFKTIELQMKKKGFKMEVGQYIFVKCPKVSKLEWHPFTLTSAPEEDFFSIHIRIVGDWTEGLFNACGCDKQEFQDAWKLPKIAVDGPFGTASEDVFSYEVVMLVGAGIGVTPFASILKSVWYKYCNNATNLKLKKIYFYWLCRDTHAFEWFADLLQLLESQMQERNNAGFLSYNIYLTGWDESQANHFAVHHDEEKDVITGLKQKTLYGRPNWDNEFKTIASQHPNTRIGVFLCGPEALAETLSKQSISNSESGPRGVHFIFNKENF
Sequence of NADPH oxidase 5 (Homo sapiens) (Q96PH1 whole entry, looked up): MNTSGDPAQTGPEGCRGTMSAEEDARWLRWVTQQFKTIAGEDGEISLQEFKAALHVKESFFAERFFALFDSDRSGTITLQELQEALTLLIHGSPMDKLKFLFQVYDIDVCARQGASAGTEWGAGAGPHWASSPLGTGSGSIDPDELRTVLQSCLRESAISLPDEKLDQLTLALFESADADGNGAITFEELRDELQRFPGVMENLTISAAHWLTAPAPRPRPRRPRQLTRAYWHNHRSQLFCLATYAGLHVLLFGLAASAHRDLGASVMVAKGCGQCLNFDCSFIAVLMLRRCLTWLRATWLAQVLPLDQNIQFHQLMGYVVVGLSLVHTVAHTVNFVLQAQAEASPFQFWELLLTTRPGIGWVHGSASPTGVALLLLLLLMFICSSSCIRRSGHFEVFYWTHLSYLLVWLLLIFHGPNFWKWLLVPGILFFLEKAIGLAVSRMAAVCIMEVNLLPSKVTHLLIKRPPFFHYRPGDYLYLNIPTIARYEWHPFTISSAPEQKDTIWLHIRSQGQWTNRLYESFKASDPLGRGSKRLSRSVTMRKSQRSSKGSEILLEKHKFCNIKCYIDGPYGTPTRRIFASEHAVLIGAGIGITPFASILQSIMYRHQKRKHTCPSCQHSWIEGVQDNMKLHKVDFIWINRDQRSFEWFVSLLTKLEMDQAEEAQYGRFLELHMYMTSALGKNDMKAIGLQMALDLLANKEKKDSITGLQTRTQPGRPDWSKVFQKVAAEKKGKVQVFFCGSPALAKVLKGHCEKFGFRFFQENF

Regarding `CC(C)N1CC=CC23O[C@@H]4C=CCOC(=O)[C@@H]4[C@H]2C(=O)N(C(C)CO)[C@@H]3C1=O` (stereo not given in full), the z-score in [1] was -0.32 (inactive); in assay [3] it was 0.287 (inactive); in assay [4], 0.0397 (inactive); in assay [5], 0.112 (inactive); in [6] it was 0.111 (inactive); in assay [7], 0.74. In addition, the z-score is 0.67 (inactive) in [8]; 0.266 (inactive) in assay [9]; 0.393 in assay [10]; -0.327 in assay [11]; -0.153 in [12]; -0.719 in assay [13]. For the same compound, the z-score is 1.15 in assay [14]; -0.186 in assay [15]; -0.664 in assay [16]; -0.668 (inactive) in [17]; -0.166 in assay [18]; 0.462 in [19]. Further, in assay [20], the z-score was 0.226 (inactive). The compound further displayed a composite z-score in [2] of 0.233.

For the compound `COCCCNC(=O)[C@]1(Cc2ccccc2N=[N+]=[N-])N=C(c2ccc(OCCCO)cc2)O[C@@H]1c1ccccc1N=[N+]=[N-]`, the z-score in [1] was -0.279 (inactive); in assay [3] it was 30.8 (active); in assay [4] it was 28.7 (active); in assay [5], 1.41 (inactive); in assay [6] it was 7.56 (inactive); in [7], 0.105. In addition, the z-score was -1.23 (inactive) in assay [8]; 0.567 (inactive) in assay [9]; 1.71 in [10]; -0.795 in [11]; 0.0826 in assay [12]; -3.44 in assay [13]. Also, the z-score in assay [14] is -3.52; in assay [15] it was -3.99; in assay [16] it was -0.892; in assay [17] it was 1.03 (inactive); in [18], -1.17; in [19], -2.71. Further, the z-score in [20] is -2.56 (inactive). The compound further returned a composite z-score in [2] of 0.616.

In the case of `CC(C)(C)OC(=O)CC[C@]1(C(=O)N2CCOCC2)N=C(c2ccc(OCCCO)cc2)O[C@H]1c1ccccc1`, the z-score in [1] is 1.12 (inactive); in assay [3], 22.9 (active); in assay [4], 5.18 (inactive); in [5], 1.05 (inactive); in [6], 0.815 (inactive); in assay [7], -0.208. The z-score is -0.291 (inactive) in [8]; -0.457 (inactive) in assay [9]; -0.474 in [10]; 0.134 in assay [11]; 0.233 in [12]; 1.01 in [13]. Also, the z-score in assay [14] was 1.38; in assay [15], 0.0928; in assay [16], 0.839; in assay [17] it was 0.453 (inactive); in assay [18], 0.0149; in [19] it was -0.703. Moreover, in assay [20], the z-score was -0.743 (inactive). The same compound had a composite z-score in [2] of 0.0468.

Consider `CN(C)CCCNC(=O)[C@@]1(C)c2ccccc2C(=O)N(Cc2cc(C(F)(F)F)cc(C(F)(F)F)c2)[C@H]1c1ccc(CO)cc1`, for which the z-score is -1.2 (inactive) in [1]; 2.37 (inactive) in assay [3]; -0.0111 (inactive) in assay [4]; 2.17 (inactive) in [5]; 0.327 (inactive) in assay [6]; 0.16 in [7]. Further, the z-score in assay [8] was 0.0342 (inactive); in assay [9] it was -1.35 (inactive); in [10], -2.64; in [11], -0.434; in [12], 0.157; in [13] it was 0.221. For the same compound, the z-score is -0.309 in assay [14]; -2.36 in assay [15]; 1.31 in [16]; -0.36 (inactive) in assay [17]; -0.0152 in assay [18]; -0.279 in assay [19]. In addition, the z-score in assay [20] was -0.832 (inactive). In assay [2], the composite z-score is -0.147.

Turning to `O=C1O[C@@H](c2ccccc2)[C@@H](c2ccccc2)N2[C@@H](c3ccc(O)cc3)[C@]3(C(=O)Nc4ccccc43)[C@@H](C(=O)Nc3nc4ccccc4s3)[C@H]12`, the z-score in assay [1] was -0.198 (inactive); in assay [3] it was 1.37 (inactive); in assay [4], 2.29 (inactive); in assay [5] it was -0.492 (inactive); in [6], 1.82 (inactive); in [7] it was -0.132. In addition, the z-score in [8] was 0.642 (inactive); in assay [9] it was 0.0436 (inactive); in assay [10], 0.933; in assay [11], -2.07; in [12], 0.353; in assay [13], -1.49. The z-score is -3.37 in [14]; -4.55 in [15]; -3.64 in assay [16]; 0.169 (inactive) in assay [17]; -1.23 in assay [18]; -1.76 in [19]. Further, the z-score in assay [20] was -1.9 (inactive). The composite z-score in assay [2] was -0.209.
